Experimental data: ChEMBL document CHEMBL2218924, “A broad activity screen in support of a chemogenomic map for kinase signalling research and drug discovery” (Biochem J, 2013)

Experiments:
[1] = molecular target: T1, Serine/threonine-protein kinase TBK1 (Homo sapiens) (UniProt Q9UHD2); details: at 1 µM
T1 sequence (whole entry): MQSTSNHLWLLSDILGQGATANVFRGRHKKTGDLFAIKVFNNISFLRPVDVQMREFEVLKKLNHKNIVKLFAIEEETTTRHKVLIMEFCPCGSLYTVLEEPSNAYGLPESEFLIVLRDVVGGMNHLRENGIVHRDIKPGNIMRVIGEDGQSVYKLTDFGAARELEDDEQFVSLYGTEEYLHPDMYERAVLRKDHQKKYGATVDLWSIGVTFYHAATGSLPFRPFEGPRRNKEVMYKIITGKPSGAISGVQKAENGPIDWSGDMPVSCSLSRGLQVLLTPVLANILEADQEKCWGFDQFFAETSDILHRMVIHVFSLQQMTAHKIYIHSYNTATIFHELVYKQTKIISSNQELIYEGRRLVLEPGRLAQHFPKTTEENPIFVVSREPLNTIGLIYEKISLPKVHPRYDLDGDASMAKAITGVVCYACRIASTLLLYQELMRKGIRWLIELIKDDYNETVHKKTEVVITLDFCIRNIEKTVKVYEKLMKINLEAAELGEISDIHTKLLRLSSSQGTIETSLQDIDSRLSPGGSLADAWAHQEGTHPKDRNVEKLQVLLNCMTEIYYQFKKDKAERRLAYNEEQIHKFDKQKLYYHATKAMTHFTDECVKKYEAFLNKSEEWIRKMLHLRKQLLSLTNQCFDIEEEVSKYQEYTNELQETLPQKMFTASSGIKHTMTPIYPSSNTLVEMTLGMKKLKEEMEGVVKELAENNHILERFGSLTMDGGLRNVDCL

[2] = molecular target: T1, Serine/threonine-protein kinase TBK1 (Homo sapiens); details: at 10 µM
[3] = molecular target: T2, TGF-beta receptor type-1 (Homo sapiens) (UniProt P36897); details: at 1 µM
T2 sequence (whole entry): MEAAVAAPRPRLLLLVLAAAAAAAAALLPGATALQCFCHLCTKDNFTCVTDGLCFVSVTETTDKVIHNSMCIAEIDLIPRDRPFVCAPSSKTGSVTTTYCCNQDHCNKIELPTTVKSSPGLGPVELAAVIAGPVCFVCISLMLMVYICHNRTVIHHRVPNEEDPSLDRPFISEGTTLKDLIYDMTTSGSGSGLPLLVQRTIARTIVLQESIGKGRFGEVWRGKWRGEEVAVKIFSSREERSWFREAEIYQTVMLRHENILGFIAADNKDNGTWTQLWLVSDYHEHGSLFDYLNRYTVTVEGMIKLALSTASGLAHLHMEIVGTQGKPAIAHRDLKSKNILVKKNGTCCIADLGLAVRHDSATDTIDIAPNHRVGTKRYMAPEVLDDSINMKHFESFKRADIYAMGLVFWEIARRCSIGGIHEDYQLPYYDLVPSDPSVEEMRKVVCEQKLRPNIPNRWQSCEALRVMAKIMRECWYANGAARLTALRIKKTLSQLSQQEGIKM

[4] = molecular target: T2, TGF-beta receptor type-1 (Homo sapiens); details: at 10 µM
[5] = molecular target: Insulin-like growth factor 1 receptor (Homo sapiens) (UniProt P08069); details: at 1 µM
[6] = molecular target: T3, Inhibitor of nuclear factor kappa-B kinase subunit alpha (Homo sapiens) (UniProt O15111); details: at 1 µM
T3 sequence (whole entry): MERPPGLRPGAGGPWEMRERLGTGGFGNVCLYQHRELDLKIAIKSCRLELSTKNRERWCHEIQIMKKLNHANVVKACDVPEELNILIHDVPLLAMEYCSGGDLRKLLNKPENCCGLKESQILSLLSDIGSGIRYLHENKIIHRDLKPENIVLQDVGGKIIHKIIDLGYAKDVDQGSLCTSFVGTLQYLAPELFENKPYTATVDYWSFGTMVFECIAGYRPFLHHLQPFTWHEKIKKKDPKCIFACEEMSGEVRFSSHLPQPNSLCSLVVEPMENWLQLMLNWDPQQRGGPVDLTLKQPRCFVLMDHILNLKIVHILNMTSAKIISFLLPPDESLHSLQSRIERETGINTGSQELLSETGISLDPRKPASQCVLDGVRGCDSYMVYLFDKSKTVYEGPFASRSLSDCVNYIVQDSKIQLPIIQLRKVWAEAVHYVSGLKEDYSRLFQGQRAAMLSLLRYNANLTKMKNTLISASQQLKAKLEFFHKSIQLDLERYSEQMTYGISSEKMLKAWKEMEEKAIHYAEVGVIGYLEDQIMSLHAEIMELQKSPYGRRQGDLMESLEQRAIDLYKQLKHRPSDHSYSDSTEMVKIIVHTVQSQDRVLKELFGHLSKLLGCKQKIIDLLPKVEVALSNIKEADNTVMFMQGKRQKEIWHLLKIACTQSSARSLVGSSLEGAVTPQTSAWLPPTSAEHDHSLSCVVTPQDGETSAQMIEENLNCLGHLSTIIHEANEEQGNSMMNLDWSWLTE

[7] = molecular target: T3, Inhibitor of nuclear factor kappa-B kinase subunit alpha (Homo sapiens); details: at 10 µM
[8] = molecular target: T4, Inhibitor of nuclear factor kappa-B kinase subunit beta (Homo sapiens) (UniProt O14920); details: at 1 µM
T4 sequence (whole entry): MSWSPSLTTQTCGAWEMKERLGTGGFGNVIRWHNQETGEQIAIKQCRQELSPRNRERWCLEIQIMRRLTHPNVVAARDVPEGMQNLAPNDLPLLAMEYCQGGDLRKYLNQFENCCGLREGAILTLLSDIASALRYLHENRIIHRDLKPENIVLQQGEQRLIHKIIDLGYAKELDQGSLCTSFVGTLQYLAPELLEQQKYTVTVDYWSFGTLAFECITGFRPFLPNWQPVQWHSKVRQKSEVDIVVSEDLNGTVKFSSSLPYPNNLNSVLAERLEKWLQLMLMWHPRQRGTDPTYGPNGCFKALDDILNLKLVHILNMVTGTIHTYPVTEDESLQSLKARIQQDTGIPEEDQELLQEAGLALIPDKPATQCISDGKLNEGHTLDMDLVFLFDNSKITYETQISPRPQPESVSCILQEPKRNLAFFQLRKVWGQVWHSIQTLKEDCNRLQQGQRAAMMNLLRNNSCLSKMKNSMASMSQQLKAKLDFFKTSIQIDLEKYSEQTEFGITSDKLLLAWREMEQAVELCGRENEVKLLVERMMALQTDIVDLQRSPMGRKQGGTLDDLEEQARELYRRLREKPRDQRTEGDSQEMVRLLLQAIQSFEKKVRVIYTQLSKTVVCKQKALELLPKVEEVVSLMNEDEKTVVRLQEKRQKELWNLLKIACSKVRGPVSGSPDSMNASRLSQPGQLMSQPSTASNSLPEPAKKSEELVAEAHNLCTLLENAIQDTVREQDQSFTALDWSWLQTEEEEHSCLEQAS

[9] = molecular target: T4, Inhibitor of nuclear factor kappa-B kinase subunit beta (Homo sapiens); details: at 10 µM

Insulin-like growth factor 1 receptor (Homo sapiens), sequence (P08069 31-736 limits assumed): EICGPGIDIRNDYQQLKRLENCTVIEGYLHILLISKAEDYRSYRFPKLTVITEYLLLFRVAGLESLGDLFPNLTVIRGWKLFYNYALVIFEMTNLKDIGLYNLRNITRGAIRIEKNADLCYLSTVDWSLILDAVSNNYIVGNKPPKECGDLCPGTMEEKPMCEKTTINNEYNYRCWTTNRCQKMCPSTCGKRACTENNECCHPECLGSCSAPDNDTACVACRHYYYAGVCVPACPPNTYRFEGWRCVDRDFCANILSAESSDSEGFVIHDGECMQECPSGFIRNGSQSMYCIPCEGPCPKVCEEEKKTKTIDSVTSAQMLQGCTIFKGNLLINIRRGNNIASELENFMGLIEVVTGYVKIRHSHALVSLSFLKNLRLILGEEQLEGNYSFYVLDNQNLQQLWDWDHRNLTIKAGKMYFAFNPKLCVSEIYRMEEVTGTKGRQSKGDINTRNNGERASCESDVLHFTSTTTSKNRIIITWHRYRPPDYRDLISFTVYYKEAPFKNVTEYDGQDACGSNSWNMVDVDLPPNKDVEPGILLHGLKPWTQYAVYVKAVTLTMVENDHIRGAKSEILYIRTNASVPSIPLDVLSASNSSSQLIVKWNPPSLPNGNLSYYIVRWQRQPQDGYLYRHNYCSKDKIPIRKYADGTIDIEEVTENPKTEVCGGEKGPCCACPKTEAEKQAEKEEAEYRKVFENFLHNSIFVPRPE
Insulin-like growth factor 1 receptor (Homo sapiens), sequence (P08069 741-1367 limits assumed): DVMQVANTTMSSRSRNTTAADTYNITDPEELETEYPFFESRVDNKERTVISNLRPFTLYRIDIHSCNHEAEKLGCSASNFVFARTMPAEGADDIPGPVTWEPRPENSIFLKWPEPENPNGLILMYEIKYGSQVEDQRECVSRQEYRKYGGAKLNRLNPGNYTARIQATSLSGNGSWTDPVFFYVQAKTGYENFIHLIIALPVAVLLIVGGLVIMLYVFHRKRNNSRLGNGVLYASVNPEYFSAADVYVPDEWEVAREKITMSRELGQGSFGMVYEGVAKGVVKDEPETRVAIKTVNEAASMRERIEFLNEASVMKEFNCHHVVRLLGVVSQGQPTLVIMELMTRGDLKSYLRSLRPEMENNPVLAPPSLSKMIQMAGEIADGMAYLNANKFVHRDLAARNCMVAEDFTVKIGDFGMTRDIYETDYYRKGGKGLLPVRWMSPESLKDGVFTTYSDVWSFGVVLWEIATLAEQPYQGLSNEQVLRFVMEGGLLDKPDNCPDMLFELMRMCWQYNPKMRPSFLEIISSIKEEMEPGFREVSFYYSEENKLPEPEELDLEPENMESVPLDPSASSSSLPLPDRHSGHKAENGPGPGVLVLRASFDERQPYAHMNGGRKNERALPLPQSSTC

Structure (SMILES): CN(C)CCCn1cc(C2=C(c3c[nH]c4ccccc34)C(=O)NC2=O)c2ccccc21
- residual activity [1]: 80%
- residual activity [2]: 22%
- residual activity [3]: 91%
- residual activity [4]: 71%
- residual activity [5]: 110%
- residual activity [6]: 101%
- residual activity [7]: 58%
- residual activity [8]: 104%
- residual activity [9]: 82%
